Source: the supplement of paper PMC6555819

Columns and labels:
Assay in all cases: PBM binding z-score (relative to random genomic background probes); higher = stronger binding; sequences stand for … in GC…GCGATTGACAGCGTAGAATGAAGG
[1] = tested on: PPARg:RXRa DBDmut IVT, anti-RXR (DBD mutation: RXRa K156A/R161A, NR concentration 270 nM, RXRa partner concentration 90 nM)
Procedure, shortened: (§1)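 Binding z-scores take random background probes as their reference. They come from custom Agilent 4×180K protein-binding microarrays incubated 1 h with ligand-free nuclear receptor dimers, with antibodies against each partner (one per run) detecting binding. Scanned fluorescence was regression-normalized.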

[2] = tested on: PPARg:RXRa IVT, anti-PPARg (NR concentration 270 nM, RXRa partner concentration 90 nM)
Procedure, shortened: as §1

[3] = tested on: PPARg DBDmut:RXRa IVT, anti-PPARg (DBD mutation: PPARg1 K132A/R137A, NR concentration 270 nM, RXRa partner concentration 90 nM)
Procedure, shortened: as §1

[4] = tested on: PPARg DBDmut IVT, anti-PPARg (DBD mutation: PPARg1 K132A/R137A, NR concentration 270 nM)
Procedure, shortened: as §1

[5] = tested on: PPARg homodimer (NR concentration 180 nM)
Procedure, shortened: as §1

[6] = tested on: PXR:RXRa (NR concentration 270 nM, RXRa partner concentration 90 nM)
Procedure, shortened: as §1

[7] = tested on: PXR homodimer (NR concentration 270 nM)
Procedure, shortened: as §1

[8] = tested on: RARa:RXR (NR concentration 270 nM, RXRa partner concentration 90 nM)
Procedure, shortened: as §1

[9] = tested on: RARa homodimer (NR concentration 270 nM)
Procedure, shortened: as §1

[10] = tested on: RARb:RXRa (NR concentration 270 nM, RXRa partner concentration 90 nM)
Procedure, shortened: as §1

[11] = tested on: RARb homodimer (NR concentration 270 nM)
Procedure, shortened: as §1

[12] = tested on: RARg:RXRa (NR concentration 270 nM, RXRa partner concentration 90 nM)
Procedure, shortened: as §1

[13] = tested on: RARg homodimer (NR concentration 270 nM)
Procedure, shortened: as §1

[14] = tested on: RXRa DBDmut IVT, anti-RXR (DBD mutation: RXRa K156A/R161A, NR concentration 90 nM)
Procedure, shortened: as §1

[15] = tested on: RXRa homodimer (NR concentration 180 nM)
Procedure, shortened: as §1

[16] = tested on: THRa:RXRa (NR concentration 90 nM, RXRa partner concentration 90 nM)
Procedure, shortened: as §1

[17] = tested on: THRa homodimer (NR concentration 90 nM)
Procedure, shortened: as §1

[18] = tested on: VDR homodimer (NR concentration 270 nM)
Procedure, shortened: as §1

Sequence	PBM binding z-score [1]	PBM binding z-score [2]	PBM binding z-score [3]	PBM binding z-score [4]	PBM binding z-score [5]	PBM binding z-score [6]	PBM binding z-score [7]	PBM binding z-score [8]	PBM binding z-score [9]	PBM binding z-score [10]	PBM binding z-score [11]	PBM binding z-score [12]	PBM binding z-score [13]	PBM binding z-score [14]	PBM binding z-score [15]	PBM binding z-score [16]	PBM binding z-score [17]	PBM binding z-score [18]
ATCTCTAGGTAAAGCTAGTTCAGTGAATGCAAAT	2.03	1.83	0.606	0.732	0.371	1.07	0.241	0.383	0.278	0.0194	0.208	0.0635	0.23	-0.0872	0.134	1.15	0.00789	0.525
ACAGACAGGTGATGCAGGTAACTCAGGCTATCAT	0.0988	0.729	0.0271	0.231	0.328	-0.33	0.04	-0.107	0.231	-0.0709	0.184	0.124	0.379	-0.176	0.354	0.549	-0.0382	-0.22
CCGACTGGAGCAAGGTTACCATAACGCACAGCCA	1.3	0.76	-0.802	-0.726	0.608	0.248	-0.0714	0.527	-0.0817	0.876	1.15	0.461	0.534	0.587	0.971	1.16	0.379	0.142
ACTAGCAGGCCAAGTTGGGGTCACTCAAACAAAG	1.25	2.36	-0.0232	-0.538	2.25	5.29	1.2	5.79	-0.0777	3.14	3.81	4.97	3.25	0.825	5.2	4.16	2.89	3.34
GATACAGGGTCAGCTAGAGGCCAGAGCATGGAAA	1.04	2.15	0.0195	-0.294	1.76	2.88	-0.095	4.33	-0.0795	4.16	3.06	6.77	4.51	1.31	4.26	3.01	0.132	0.805
TAGCCTGGGTCATGCGGGCCAGTATAGTGTCGGC	0.519	2.76	-0.229	0.545	0.758	1.64	-0.615	2.42	-0.605	3.18	2.5	3.64	3.37	-0.265	3.11	2.46	-0.102	0.606
CCTAGCAGGCCAGGGTAACTCAAGCATTTCGCTT	0.216	-0.0636	-1.68	-1.83	-0.387	-0.679	-0.762	-0.455	-0.937	-0.102	-0.537	-0.456	-0.357	-0.541	-0.455	-0.054	-0.445	-0.329
AGAATGAGGTTGCCAAAGATCAGGGAAACGCTTG	-0.0771	-0.145	-0.469	-0.747	-0.291	0.0324	-0.465	0.398	-0.509	0.286	-0.195	0.266	0.336	0.261	0.9	0.855	-0.384	-0.0161
TCTAGGTGGTCACGGAGGTCACACACGACGGGTA	1.88	4.12	0.705	0.508	2.75	4.44	0.948	4.51	1.02	3.84	4.44	5.09	5.12	0.895	4.95	3.62	2.2	3.08
ATCGAGAGGTCGAAGGTGAGTATACCCACCCGAA	-0.545	1.62	0.516	0.104	0.129	2.42	-0.494	3.29	-0.646	2.8	1.46	3.28	2.62	1.02	4.3	1.82	-0.366	0.783
TGTTGTAGATCAACAGGAGGTTAAGAAAGATCGA	-0.279	0.51	0.32	0.601	0.107	0.714	-0.0905	0.912	-0.122	0.386	0.36	1.06	0.365	-0.89	0.741	0.863	-0.492	-0.0284
CCTAGCAGGCCCATCTGGGTCACTCAAGGCTTGA	0.547	2.42	-1.01	-1.83	0.0647	0.362	-0.496	1.21	-0.257	0.978	1.64	0.5	0.267	-1.2	0.768	2.23	0.0226	-0.0686
TTTCCAAGGTGAAGGTCGTTGATCCCTCTGTAGA	1.63	3.3	-0.24	0.793	1.03	1.68	0.247	2.21	-0.347	2.29	2.06	1.51	1.29	0.389	1.95	2.94	1.8	1.37
TAGCCTAGGTCAGATCGAGCCAGTATACGCTATA	0.497	1.39	-0.253	-0.42	-0.43	0.136	-0.429	0.664	-0.528	2.81	1.71	2.36	3.3	-0.301	1.23	1.61	-0.233	-0.594
CCTTACGGGTCACTCCAGGTTATAGCGTCGGAGT	2.49	3.79	0.79	-0.822	2.29	5.1	0.516	4.18	0.581	3.74	2.85	4.55	4.23	1.41	4.06	5.06	0.469	1.5
CCAGACAGGTGAGAAGGTAACGCAGCCTCGATTA	1.37	0.83	-0.151	-0.199	0.904	0.0317	0.012	0.312	0.438	0.806	0.798	0.793	0.415	0.201	0.556	0.331	0.41	-0.143

Sequence	PBM binding z-score [1]	PBM binding z-score [2]	PBM binding z-score [3]	PBM binding z-score [4]	PBM binding z-score [5]	PBM binding z-score [6]	PBM binding z-score [7]	PBM binding z-score [8]	PBM binding z-score [9]	PBM binding z-score [10]	PBM binding z-score [11]	PBM binding z-score [12]	PBM binding z-score [13]	PBM binding z-score [14]	PBM binding z-score [15]	PBM binding z-score [16]	PBM binding z-score [17]	PBM binding z-score [18]
CCTAGCAGGCCAGGGTCACTAAAGCATTTCGCTT	0.051	0.519	-1.03	-1.22	0.403	2.21	-0.725	2.96	-0.568	2.35	2.69	2.79	2.41	0.297	2.89	2.67	0.878	0.922
TCTAGCATGCCAGAGGGTCACTCAAGAGGTACGG	0.74	0.403	-0.182	-1.1	0.757	1.74	-0.449	2.86	-0.513	2.11	2.71	2.48	2.22	0.0251	2.7	1.7	-0.281	0.555
TCATGTAGATCAACAGGAGGTTAAGAAAGATCGA	1.44	0.504	0.449	0.653	-0.00792	0.814	-0.17	1.3	0.399	0.499	0.329	0.904	0.374	0.621	1.04	0.683	-0.647	0.15
GCGACTGGGGCATCAGCAGGTGACCATAACTTAA	4.17	3.33	-0.697	-0.862	0.0227	-0.51	-0.76	-0.136	-0.252	0.702	0.835	0.367	0.374	-0.296	-0.0343	0.956	-0.08	-0.617
CAGCCGAGGTCAGGGCCAGTATAGGAGGAACGTT	1.87	3.21	0.298	-0.547	2.95	3.5	0.241	4.36	0.349	4.81	3.81	5.52	5.53	2.15	5.24	3.92	1.97	1.53
CGTCAAAGTTAAACTAAGGTAACGTAAAGCACGC	0.269	0.719	0.529	0.672	0.0557	0.525	0.364	1.08	0.284	0.845	0.585	0.536	0.659	0.0253	0.521	4.04	1.78	0.399
TAGCCTAGGTCATTGGGCCAGTACAGTACGCATC	2.86	3.89	-0.0279	0.0815	1.12	1.71	-0.112	2.12	-0.528	3.67	3.02	3.95	4.57	1.77	3.3	2.91	0.878	1.28
ACAGACAGGTGATGAACGTAACTCAGGCTATCAT	-0.0291	0.144	0.839	0.504	-0.201	-0.104	0.276	-0.047	0.235	-0.0365	0.0133	0.303	0.489	0.0589	0.363	0.000937	-0.114	-0.513
GCAGACAGGTGACACGCAGGTAACTCAGGGTGGC	0.596	1.21	-0.103	-0.383	-0.125	-0.218	-0.476	0.24	-0.572	0.684	0.28	0.798	0.52	-0.855	0.715	0.997	-0.377	-0.397
ATAAGTAGGTTAAGGGTCATTCAGGTTGGTTCGC	7.68	7.64	2.34	2.31	5.84	5.44	4.03	6.12	3	3.75	4.19	4.8	3.75	2.28	6.11	3.65	2.27	4.94
GCTTGTAGATCAAGGTTAAGGAAGACTAAGCTAA	1.33	1.17	-0.221	0.338	0.301	0.301	-0.237	0.84	-0.272	0.798	0.296	0.309	0.222	-0.171	0.702	1.25	-0.259	-0.459
CCTAGCAGGCCACTCTGGGTCACTCAAGGCTTGA	2.5	3.22	-0.679	-2.2	0.299	1.04	-0.493	1.32	-0.337	1.55	2.05	1.36	1.45	0.0538	0.851	3.4	0.412	0.081
TAGCCTAGGTCATTCACGGGCCAGTATAGAAAGC	1.89	2.6	1.17	0.147	2.35	2.01	-0.0937	2.84	0.0278	3.69	2.73	4.9	4.23	1.96	2.7	2.91	0.437	1.43
CCAACTGGGGCATAAGGTTACCATAAGCCAGCCC	4.69	5.04	0.045	-0.438	0.423	0.561	-0.309	1.32	0.288	1.6	1.68	1.52	1.12	-0.33	1.24	1.97	1.29	0.0835
GCGACTGGGGCAAAGCAGGTTACTATAAGGTTGG	4.62	3.88	0.068	-0.036	0.617	0.375	-0.473	0.949	-0.471	0.879	0.948	0.427	0.689	0.143	0.276	2.81	0.101	-0.0549
